Results on 40 compounds are retold here after ChEMBL document CHEMBL3988442, “University of Dundee, Small-Polar-MMV Screening Library” (2021).

One test deals with T1, Aspartate--tRNA(Asp/Asn) ligase (Mycobacterium tuberculosis (strain ATCC 25618 / H37Rv)) (UniProt P9WFW3).
T1 sequence (whole entry): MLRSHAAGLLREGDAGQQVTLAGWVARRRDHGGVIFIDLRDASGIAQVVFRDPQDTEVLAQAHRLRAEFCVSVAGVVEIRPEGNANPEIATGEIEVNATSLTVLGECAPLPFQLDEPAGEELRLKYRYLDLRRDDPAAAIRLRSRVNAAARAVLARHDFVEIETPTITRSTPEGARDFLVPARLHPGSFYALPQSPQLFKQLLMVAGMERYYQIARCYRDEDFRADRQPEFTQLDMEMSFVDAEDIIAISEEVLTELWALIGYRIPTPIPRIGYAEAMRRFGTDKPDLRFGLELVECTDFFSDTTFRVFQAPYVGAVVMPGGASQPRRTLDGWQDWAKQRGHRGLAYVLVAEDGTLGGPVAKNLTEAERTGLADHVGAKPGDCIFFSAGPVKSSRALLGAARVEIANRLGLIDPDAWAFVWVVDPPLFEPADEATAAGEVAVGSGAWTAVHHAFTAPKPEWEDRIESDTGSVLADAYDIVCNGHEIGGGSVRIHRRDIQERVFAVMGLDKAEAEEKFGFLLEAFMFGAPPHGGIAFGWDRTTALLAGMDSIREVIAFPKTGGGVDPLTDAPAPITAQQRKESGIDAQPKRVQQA
In words: Assay for Asp RNA synthetase-1 from Mycobacterium tuberculosis. The format is functional. More on the design: scale not given: direction of the effect not stated beside the values. The conditions noted are these: 30 µM.
In the case of `Cc1nc(C2CCCN2CC(=O)N(Cc2ccsc2)C2CC2)no1` (stereo not given), the Percent Effect was determined as 0.787%.

For `COc1ccc(CS(=O)(=O)CC(=O)NCc2ccccc2F)cc1F`, the Percent Effect worked out at 5.03%.

Consider `COc1ncc(CN2CC[C@@](C)(O)[C@H](Oc3cccc(F)c3)C2)cn1`, for which the Percent Effect was 6.63%.

Regarding `Cc1ccc(N2CC[C@H]3C[C@@H](C(=O)N4CCOCC4)O[C@H]3C2)nn1`, the Percent Effect came out at 0.749%.

On to `CC1c2ncc(CNC(=O)C3CC3)n2CCN1Cc1cnn(C)c1` (stereo not given), for which the Percent Effect is 7.02%.

For the compound `Cc1ccn(-c2ccccc2NCc2ncc[nH]2)n1`, the Percent Effect was -0.604%.

In the case of `CC1=NN(c2ccc(C(=O)N3CCCC(n4ccnc4)C3)cc2)CC1` (stereo not given), the Percent Effect turned out to be 1.08%.

On to `Cc1nnc(SCC(=O)N2CCC3(CC2)c2ccccc2CC3O)o1` (stereo not given), for which the Percent Effect is 4.4%.

Regarding `CN(C)S(=O)(=O)N1CCC[C@]2(C[C@@H](Oc3ccccn3)CO2)C1`, the Percent Effect worked out at 3.16%.

Turning to `O=C(c1ccc2c(c1)COC2)N1CCC(Nc2cccnn2)CC1`, the Percent Effect is -1.3%.

For the compound `CCCNC(=O)c1cc2c(c3ccccc3n2C)n1C(=O)N(C)C`, the Percent Effect amounted to 2.3%.

`CC(=O)Nc1nc(C(=O)NC(C)c2ccc3c(c2)OCCO3)cs1` (stereo not given): the Percent Effect is -1.73%.

In the case of `CCC(=O)N(C)C1CCN(Cc2ncc(C)c(OC)c2C)CC1`, the Percent Effect is -0.759%.

`CN(Cc1nc(-c2ccco2)no1)C1CCCN(c2cccnn2)C1` (stereo not given): the Percent Effect was -3.2%.

With `O=C(NC[C@]1(O)CN(Cc2ccccc2F)C[C@H]1O)c1ccccn1`, the Percent Effect stood at 7.9%.

For the compound `Cn1cc(C(=O)NC[C@@H]2OC[C@H]3CN(S(C)(=O)=O)CC[C@H]32)cn1`, the Percent Effect is 0.41%.

Consider `Cc1nc(C2CCCN(C(=O)c3scnc3C)C2)no1` (stereo not given), for which the Percent Effect stood at 1.59%.

Consider `COCCCNC(=O)CN(C)C(=O)c1cc(C)sc1C`, for which the Percent Effect is -2.19%.

For the compound `Cc1cc(CNC(=O)NC(C)c2ccncc2)no1` (stereo not given), the Percent Effect was determined as 7.94%.

Take `O=C(NCc1ccccc1)N1CCC2(CC(=O)N(c3ccsc3)C2)C1` (stereo not given): the Percent Effect was -2.24%.

Consider `Cc1cc(C)c(OCC(=O)NS(=O)(=O)c2cccnc2)c(C)c1`, for which the Percent Effect is -4.5%.

With `Fc1cnc(N2CCCC3(CN(Cc4ccncc4)CCO3)C2)nc1` (stereo not given), the Percent Effect is 7.9%.

In the case of `CN1CC(=O)N(c2cccc(F)c2)CC12CCN(S(C)(=O)=O)C2` (stereo not given), the Percent Effect is -0.565%.

On to `O=C(NCCc1cccc(F)c1)NCC(O)c1cccc(F)c1` (stereo not given), for which the Percent Effect was -1.7%.

Regarding `Cc1nc2n(n1)CC(NCc1cc(Cl)c3c(c1)OCCCO3)CC2` (stereo not given), the Percent Effect was determined as 6.55%.

`CC(=O)N1CCN(C(=O)c2cnn(-c3ccccc3Cl)c2)CC1`: the Percent Effect is 4.65%.

Take `Cc1ccc(CNC2CCN(CCc3ccncc3)CC2)s1`: the Percent Effect is -2.55%.

On to `Cc1nc2ccccc2nc1CN1CCCC1Cn1cncn1` (stereo not given), for which the Percent Effect was -6.08%.

For `O=C(NCCc1ccccn1)C1=NN(c2ccccc2)C(=O)CN1`, the Percent Effect was determined as 11.3%.

For `Cc1ccc(C(=O)N2CCCC(NC(=O)C(C)C)C2)c(O)c1` (stereo not given), the Percent Effect amounted to 7%.

Take `O=C(c1ncccn1)N1C[C@H]2CCC[C@@]2(COCc2cccnc2)C1`: the Percent Effect turned out to be 1.54%.

As for `Cc1n[nH]c(C2CN(C(=O)c3ccco3)CCO2)n1` (stereo not given), the Percent Effect came out at 2.88%.

`Cn1ccc(C(=O)N2CCN(CCc3ccccc3)CC2)cc1=O`: the Percent Effect was -1.76%.

For `O=C(NCC1CC1)C1=NOC2(CCN(Cc3ccc4c(c3)OCO4)C2)C1` (stereo not given), the Percent Effect is 2.18%.

For the compound `O=C(N[C@@H]1CN(Cc2ccccc2)C[C@@H]2CCCO[C@@H]21)C1CC1`, the Percent Effect was found to be 1.66%.

As to `CCCc1noc(CCC(=O)NC(C)c2nnc3n2CCCCC3)n1` (stereo not given), the Percent Effect was -4.13%.

Take `Cc1ncsc1C(=O)NC1CCN(CCC(N)=O)CC1`: the Percent Effect was -2.4%.

For the compound `CCn1cc(CN2C[C@@H]3CCCN3C[C@@H]2CCSC)c(C)n1`, the Percent Effect is -0.662%.

As for `COCCN1CCCC12CCN(C(=O)CC1CCCC1)CC2`, the Percent Effect is -1.62%.

In the case of `COc1ccc2c(c1)CCN(CCC(=O)O)CC2`, the Percent Effect stood at 3.94%.

The next test addresses Shiga toxin 2 (Escherichia coli O157:H7) (UniProt P09385+P09386). In words: E. coli 0.157:H7 Shiga Toxin SOP - stx2 screening assay. In kind it is functional. Also on record: scale not given: direction of the effect not stated beside the values. Conditions: 30 µM.
For `Cc1nc(C2CCCN2CC(=O)N(Cc2ccsc2)C2CC2)no1` (stereo not given), the Percent Effect was 0.717%.

`COc1ccc(CS(=O)(=O)CC(=O)NCc2ccccc2F)cc1F`: the Percent Effect is -1.34%.

Take `COc1ncc(CN2CC[C@@](C)(O)[C@H](Oc3cccc(F)c3)C2)cn1`: the Percent Effect stood at 13%.

Consider `Cc1ccc(N2CC[C@H]3C[C@@H](C(=O)N4CCOCC4)O[C@H]3C2)nn1`, for which the Percent Effect worked out at 12.8%.

As to `CC1c2ncc(CNC(=O)C3CC3)n2CCN1Cc1cnn(C)c1` (stereo not given), the Percent Effect was -27.6%.

In the case of `Cc1ccn(-c2ccccc2NCc2ncc[nH]2)n1`, the Percent Effect is -13.8%.

In the case of `CC1=NN(c2ccc(C(=O)N3CCCC(n4ccnc4)C3)cc2)CC1` (stereo not given), the Percent Effect was -30.6%.

For `Cc1nnc(SCC(=O)N2CCC3(CC2)c2ccccc2CC3O)o1` (stereo not given), the Percent Effect was -18.7%.

Turning to `CN(C)S(=O)(=O)N1CCC[C@]2(C[C@@H](Oc3ccccn3)CO2)C1`, the Percent Effect is -10.1%.

Turning to `O=C(c1ccc2c(c1)COC2)N1CCC(Nc2cccnn2)CC1`, the Percent Effect was -8.52%.

As to `CCCNC(=O)c1cc2c(c3ccccc3n2C)n1C(=O)N(C)C`, the Percent Effect was -2.9%.

Regarding `CC(=O)Nc1nc(C(=O)NC(C)c2ccc3c(c2)OCCO3)cs1` (stereo not given), the Percent Effect was 7.36%.

Take `CCC(=O)N(C)C1CCN(Cc2ncc(C)c(OC)c2C)CC1`: the Percent Effect is -19.9%.

In the case of `CN(Cc1nc(-c2ccco2)no1)C1CCCN(c2cccnn2)C1` (stereo not given), the Percent Effect is -26.8%.

In the case of `O=C(NC[C@]1(O)CN(Cc2ccccc2F)C[C@H]1O)c1ccccn1`, the Percent Effect is 19.5%.

For `Cn1cc(C(=O)NC[C@@H]2OC[C@H]3CN(S(C)(=O)=O)CC[C@H]32)cn1`, the Percent Effect was -26.8%.

For `Cc1nc(C2CCCN(C(=O)c3scnc3C)C2)no1` (stereo not given), the Percent Effect is 5.86%.

With `COCCCNC(=O)CN(C)C(=O)c1cc(C)sc1C`, the Percent Effect is 10.4%.

As to `Cc1cc(CNC(=O)NC(C)c2ccncc2)no1` (stereo not given), the Percent Effect is -40%.

Consider `O=C(NCc1ccccc1)N1CCC2(CC(=O)N(c3ccsc3)C2)C1` (stereo not given), for which the Percent Effect was -10.6%.

Consider `Cc1cc(C)c(OCC(=O)NS(=O)(=O)c2cccnc2)c(C)c1`, for which the Percent Effect is -1.8%.

As for `Fc1cnc(N2CCCC3(CN(Cc4ccncc4)CCO3)C2)nc1` (stereo not given), the Percent Effect was -0.17%.

Turning to `CN1CC(=O)N(c2cccc(F)c2)CC12CCN(S(C)(=O)=O)C2` (stereo not given), the Percent Effect was 8.46%.

As to `O=C(NCCc1cccc(F)c1)NCC(O)c1cccc(F)c1` (stereo not given), the Percent Effect was found to be 32.2%.

For the compound `Cc1nc2n(n1)CC(NCc1cc(Cl)c3c(c1)OCCCO3)CC2` (stereo not given), the Percent Effect came to 22.8%.

Consider `CC(=O)N1CCN(C(=O)c2cnn(-c3ccccc3Cl)c2)CC1`, for which the Percent Effect worked out at 14.3%.

Take `Cc1ccc(CNC2CCN(CCc3ccncc3)CC2)s1`: the Percent Effect was -53.8%.

Consider `Cc1nc2ccccc2nc1CN1CCCC1Cn1cncn1` (stereo not given), for which the Percent Effect turned out to be 7.83%.

In the case of `O=C(NCCc1ccccn1)C1=NN(c2ccccc2)C(=O)CN1`, the Percent Effect was found to be 1.11%.

Regarding `Cc1ccc(C(=O)N2CCCC(NC(=O)C(C)C)C2)c(O)c1` (stereo not given), the Percent Effect is 7.56%.

For `O=C(c1ncccn1)N1C[C@H]2CCC[C@@]2(COCc2cccnc2)C1`, the Percent Effect is -6.19%.

Regarding `Cc1n[nH]c(C2CN(C(=O)c3ccco3)CCO2)n1` (stereo not given), the Percent Effect is 5.26%.

As to `Cn1ccc(C(=O)N2CCN(CCc3ccccc3)CC2)cc1=O`, the Percent Effect is -19.1%.

With `O=C(NCC1CC1)C1=NOC2(CCN(Cc3ccc4c(c3)OCO4)C2)C1` (stereo not given), the Percent Effect is -49.8%.

As for `O=C(N[C@@H]1CN(Cc2ccccc2)C[C@@H]2CCCO[C@@H]21)C1CC1`, the Percent Effect was -19.6%.

With `CCCc1noc(CCC(=O)NC(C)c2nnc3n2CCCCC3)n1` (stereo not given), the Percent Effect is -15.1%.

Take `Cc1ncsc1C(=O)NC1CCN(CCC(N)=O)CC1`: the Percent Effect was 13.9%.

For the compound `CCn1cc(CN2C[C@@H]3CCCN3C[C@@H]2CCSC)c(C)n1`, the Percent Effect was determined as 5.06%.

Turning to `COCCN1CCCC12CCN(C(=O)CC1CCCC1)CC2`, the Percent Effect was -6.17%.

With `COc1ccc2c(c1)CCN(CCC(=O)O)CC2`, the Percent Effect was -33.8%.
